SMILES strings stand for the structures. Screen size: about 330,000 compounds; about 650 (0.2%) were called active. Rule as the data show it: active = inhibition above about 50%; inactive = the rest. What follows is part of a selection rich in actives, with near analogues and random picks from the rest.

Sequence of Integrin alpha-4 (Homo sapiens) (P13612 whole entry, looked up): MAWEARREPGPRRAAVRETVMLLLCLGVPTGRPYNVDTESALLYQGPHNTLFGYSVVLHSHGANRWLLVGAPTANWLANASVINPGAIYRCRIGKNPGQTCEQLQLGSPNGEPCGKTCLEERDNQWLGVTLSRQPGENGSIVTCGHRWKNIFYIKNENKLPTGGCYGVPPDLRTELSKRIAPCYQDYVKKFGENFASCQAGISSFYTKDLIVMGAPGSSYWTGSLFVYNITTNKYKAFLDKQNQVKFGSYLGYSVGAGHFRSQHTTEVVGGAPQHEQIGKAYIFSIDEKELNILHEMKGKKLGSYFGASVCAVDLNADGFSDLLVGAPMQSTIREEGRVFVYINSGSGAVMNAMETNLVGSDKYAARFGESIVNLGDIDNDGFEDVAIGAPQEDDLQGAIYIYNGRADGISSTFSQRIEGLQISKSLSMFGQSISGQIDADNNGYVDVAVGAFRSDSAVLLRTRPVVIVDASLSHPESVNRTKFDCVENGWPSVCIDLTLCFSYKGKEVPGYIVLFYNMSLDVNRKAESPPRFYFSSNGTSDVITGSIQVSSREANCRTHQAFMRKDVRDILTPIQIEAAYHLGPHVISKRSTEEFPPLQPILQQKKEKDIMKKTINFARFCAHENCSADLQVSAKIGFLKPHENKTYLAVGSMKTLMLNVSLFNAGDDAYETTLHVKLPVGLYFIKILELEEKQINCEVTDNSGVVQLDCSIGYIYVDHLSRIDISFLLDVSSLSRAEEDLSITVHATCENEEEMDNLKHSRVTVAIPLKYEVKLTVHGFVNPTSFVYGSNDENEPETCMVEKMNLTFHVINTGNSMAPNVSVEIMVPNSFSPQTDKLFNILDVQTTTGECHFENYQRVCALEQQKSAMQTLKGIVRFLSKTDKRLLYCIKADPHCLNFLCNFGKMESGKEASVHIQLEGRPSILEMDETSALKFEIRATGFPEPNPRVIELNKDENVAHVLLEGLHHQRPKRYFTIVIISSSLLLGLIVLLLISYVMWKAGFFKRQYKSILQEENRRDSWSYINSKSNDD

This assay concerns the target Integrin alpha-4 (Homo sapiens) (UniProt P13612). As to the kind of experiment: VLA-4 integrin binding inhibitors – MLPCN library, flow cytometry, VLA-4 expressing cells, VLA-4 allosteric modulator project, primary screen (AID 2557). Particulars: ligand binding flow cytometry, stronger effect = higher value, about 7 µM as worked out from the volumes in the protocol.
For the compound `Cc1nnc(SCC(=O)Nn2cnnc2)s1`, the inhibition was -1.38% (inactive).
The same measure for `O=C(COc1ccccc1F)NNC(=O)c1ccc(N2CCCCC2)c([N+](=O)[O-])c1`: 19.2% (inactive); for `Cc1nn(Cc2ccc(Cl)c(Cl)c2)c(C)c1NC(=O)c1cc(C2CC2)on1`: 55% (active); for `Nc1nnnn1/N=C/c1cccc(Br)c1`: 0.88% (inactive).
The same measure for `CC(=O)NC12CC3CC(C1)CC(C(=O)N1CCN(C(=O)c4ccco4)CC1)(C3)C2`: 6.83% (inactive); for `COc1ccc(C2C(C#N)=C(N)Oc3n[nH]c(C)c32)cc1CN1CCN(c2ccc(F)cc2)CC1` (configuration not stated): 5.55% (inactive); for `O=C1NC2(CCCCC2)N=C1c1ccccc1`: 7.05% (inactive).
On to `COc1ccccc1CNC(=O)Cn1cc2c(n1)CCCC2`, for which the inhibition is -20.9% (inactive).
The value for `COC(=O)N/N=C/c1c[n+]([O-])c2ccccc2[n+]1[O-]` was 52.6% (active); that for `N#CC1(NC(=O)COc2ccc3oc4ccccc4c3c2)CCCCC1` was 17.8% (inactive); that for `Cc1ccc(C)c(N2CCN(C(=O)CCc3nc4ccccc4[nH]3)CC2)c1` was 8.4% (inactive).
In the case of `CCN(CC(=O)NCc1ccc(Cl)cc1)C(=O)CSc1ccccc1`, the inhibition is -3.34% (inactive).
The same measure for `O=C(Nc1ccc(F)c(Cl)c1)C1CCN(S(=O)(=O)c2cccnc2)CC1`: 12.9% (inactive); for `N#CCC(=O)NC1CCC(CC2CCC(NC(=O)CC#N)CC2)CC1` (configuration not stated): -12% (inactive); for `NNC(=O)COc1ccc(C2SCCS2)cc1`: 54.2% (active).
With `Cc1ccccc1C(=O)Nc1cccc(-c2nnc(SCC(=O)O)n2C)c1`, the inhibition was 5.4% (inactive).
The same measure for `O=C(CN1CCOCC1)Nc1cccc([N+](=O)[O-])c1`: -3.87% (inactive); for `COc1cccc(CCNC(=O)c2cccc(NC(=O)C3=C(C)OCCS3)c2)c1`: 4.07% (inactive).
The value for `CC1(C)S[C@@H]2[C@H](N=CN3CCCCCC3)C(=O)N2[C@H]1C(=O)O` was 4.34% (inactive); that for `COc1ccccc1/C=C/C(=O)OCC(=O)NC1CCCCCC1` was 9.38% (inactive); that for `CC(=O)N1CCc2cc(S(=O)(=O)NC3CCCCC3)ccc21` was -5.2% (inactive).
The value for `CC(C)(C)NC(=O)NC(=O)COC(=O)Cn1c(C(F)(F)F)nc2ccccc21` was 60.1% (active); that for `O=C(O)CC(Cc1ccccc1)C(=O)Nc1ccc([N+](=O)[O-])cc1` (configuration not stated) was -9.76% (inactive).
For `CCOC(=O)c1sc(C)c2c1NC(C)(c1cccc3ccccc13)NC2=O` (configuration not stated), the inhibition was -0.92% (inactive).
The same measure for `O=C(CN1CCSCC1)N/N=C/c1ccc(F)cc1`: -0.98% (inactive).
`COc1ccc(-c2cc(C(=O)N3CCN(Cc4ccc5c(c4)OCO5)CC3)on2)cc1OC`: the inhibition was 4.54% (inactive).
On to `COCCNC(=O)Cn1cc2c(n1)CCCCC2`, for which the inhibition was 54.5% (active).
For `S=C(Nc1cccnc1)Nc1ccccn1`, the inhibition was 52.3% (active).
The same measure for `CC(=O)n1cc([C@H]2C=C(C(=O)N3CCOCC3)O[C@@H](OCc3ccc(CO)cc3)C2)c2ccccc21`: -20.8% (inactive); for `CCOC(=O)Nc1ccc(NC(=O)OCC)cc1`: 10.4% (inactive); for `Cc1cc(C)cc(NC(=O)COC(=O)c2cc(C)oc2C)c1`: 3.64% (inactive).
As for `Fc1cc(Br)ccc1NC(=S)Nc1cccnc1`, the inhibition is 12.9% (inactive).
The value for `COC(=O)c1cc(NS(=O)(=O)c2ccc3c(c2)c(=O)n(C)c(=O)n3C)cc(C(=O)OC)c1` was -0.04% (inactive); that for `CS(=O)(=O)n1nc(-c2ccco2)nc1N` was 15.3% (inactive).
For the compound `O=C(COc1ccc(S(=O)(=O)NCCc2ccccc2)cc1)N1CCCC1`, the inhibition was 3.9% (inactive).
Take `Cc1nn(CC(=O)Nc2ccc(C#N)cc2)c(C)c1[N+](=O)[O-]`: the inhibition was 56.9% (active).
Consider `CC1(C)CC(=O)C(N=Nc2c(F)cccc2F)=C(O)C1`, for which the inhibition was 6.6% (inactive).
Take `Cc1cc(C)cc(C(=O)NCC(=O)OCC(=O)N2CCCCC2)c1`: the inhibition was 51.9% (active).
`Brc1cc(Br)c(Oc2cc(Br)c(Br)cc2Br)cc1Br`: the inhibition was 11.2% (inactive).
The same measure for `COc1cc(C(C(=O)NC2CCCC2)N(C(=O)c2ccco2)c2ccccc2C(C)=O)cc(OC)c1OC` (configuration not stated): -1.99% (inactive); for `O=C(NC(=S)Nc1ccccc1C(=O)O)c1ccc(-c2ccc(Br)cc2)o1`: -8.29% (inactive).
In the case of `CC(=O)N1CCOc2ccc(S(=O)(=O)N3CCC(C(=O)Nc4ccccc4F)CC3)cc21`, the inhibition was 47.6% (inactive).
For the compound `Cc1ccc(S(=O)(=O)N2CCN(C(=O)COC(=O)CNC(=O)c3ccc(C(C)(C)C)cc3)CC2)c(C)c1`, the inhibition was -0.38% (inactive).
The value for `CC(C)C[C@@H](CO)N1CCN(Cc2ccc(O)cc2)CCC1=O` was 25.2% (inactive); that for `Cc1nc(NC(=O)C2CCCCC2)sc1C` was 3.52% (inactive); that for `COc1cccc(N(C(=O)c2snc(C(N)=O)c2N)C(C(=O)NCC2CCCO2)c2c[nH]c3ccccc23)c1` (configuration not stated) was -8.82% (inactive).
The same measure for `CC(=O)N1CCc2cc(S(=O)(=O)Nc3ccccc3N3CCN(C)CC3)ccc21`: 54% (active).

The record behind these values is PubChem BioAssay AID2557 (NMMLSC, 2010).
